These results are taken from PubChem BioAssay (EPA / NIEHS).

Active and inactive are the calls of the source. How the source made its calls: active means hit-call score of the fitted dose curve at least 0.9, where 1 is the maximum; inactive means score below 0.9.

Read-out in the assay: matrix metalloproteinase-3 (MMP3), MMP3 (gene 4314)
Nature of the assay: LTEA_HepaRG_MMP3: Life Technologies and Expression Analysis (LTEA) Assay for matrix metalloproteinase-3 (MMP3) using HepaRG (AID 2283519). As to conditions: mRNA level, 48 h; actives raise or lower the signal. Here is the method: LTEA_HepaRG is a cell based, multiplexed-readout assay that uses HepaRG, a human liver cell line, with measurements taken at 48 hours after chemical dosing on a 96-well plate.LTEA_HepaRG_MMP3 is one of 102 assay component(s) measured in the LTEA HepaRG cell culture assay. It is a marker of Fibrosis.Data from the assay component LTEA_HepaRG_MMP3 was analyzed into 1 endpoint. This assay endpoint, LTEA_HepaRG_MMP3, was analyzed with bidirectional fitting relative to DMSO as the negative control and baseline of activity. Using a type of inducible reporter, measures of mRNA induction for gain or loss-of-signal activity can be used to understand regulation of transcription factor activity. To generalize the intended target to other relatable targets, this assay endpoint is annotated to the protease intended target family, where the subfamily is matrix metalloproteinase.
A total of 1060 chemcials from the ToxCast library were tested in eight-point concentration-response experiments. Cell culture and cytotoxicity assays were conducted at Thermo Fisher Scientific's Custom Services facility (Madison, WI). A single lot of human HepaRG cells (Thermo Fisher Scientific, Frederick, MD) was used for the cell culture experiments. 96-well format collagen type I coated plates of human HepaRG cells were prepared using established methods. Briefly, cryopreserved HepaRG cells were thawed, plated at a density of approximately 100,000 cells/well in HepaRG Thaw, Plate, and General Purpose media (HPRG770, Thermo Fisher Scientific), and incubated for 48 hours. 0.5% DMSO was selected as vehicle control to balance the requisite need of DMSO in HepaRG cultures to maintain differentiation (for example, baseline metabolism, proportions of hepatocytes vs. cholangiocytes), while enabling further hepatic receptor pathway activation (for example, PXR and CAR) in response to chemical exposure. 48 hours after plating, the culture medium was replaced with HepaRG Serum-Free Incudtion Media. Cells were exposed to each test chemical in duplicate and maintained in CO2 incubators for another 48 hours. Chemical plates were thawed to room temperature and 200x concentrations of treatment groups were prepared. 8-point conentration-reponse curves were made with the highest exposure at 100 uM, followed by half-log dilutions, all in 0.5% DMSO. Each test plate contained variouse controls, induction positive controls (1mM phenobarbital), cytotoxicity positive controls ([…] aflatoxin B1), vehicle controls (0.5% DMSO), and total lysis controls (0.5% DMSO). Cell morphology images were taken using an Essen IncuCyte FLR automated microscope, with six 96-well plates imaged in about 24 minutes. Images were captured and exported and JPEG files. Spent culture media was transfered to black-well plates for the LDH assay, and remaining media was sorted at -80 C for later use. Cells were treated with RLT buffer and frozen until shipped for gene expression analysis. Total RNA was isolated from the cell suspension in 75 uL of Buffer RLT (Qiagen, Germantown, MD 20874) by Quintiles/Expression Analysis (Durham, NC) using a custom isolation procedure. Total RNA from each plate well was transferred to a preamplification plate. Fluidigm's 96.96 Dynamic ArrayTM (Fluidigm, Amsterdam, the Netherlands) technology was used for gene expression analyses by quantitative reverse transcription polymerase chain reaction (qRT-PCR, performed by Quintiles/Expression Analysis, Durham, NC)89. Standard TaqManTM Assays (Applied Biosystems/ThermoFisher Scientific, Foster City, CA) were used to assess the expression of 93 genes selected based on their selectivity and sensitivity to important hepatic receptors known to be modulated by environmental chemicals; importance in human hepatocyte functionality; and hepatotoxicity. […]
As for `CCOCCOCCO`, the compound was classed as inactive.
As for `CCCCCCCCCCCCCCCCO`, the compound was classed as inactive.
In the case of `O=C(N[C@@H](c1ccccc1)[C@@H]1CCCCN1)c1cccc(C(F)(F)F)c1Cl`, the AC50 (commonly the concentration giving half of the maximal activity seen) is 87.1 µM (active).
In the case of `CCCCCCCCCC[N+](C)(C)[O-]`, the compound was called inactive.
Take `COC(=O)CCC(=O)OC`: the call was inactive.
As to `O=C1CCCCC1`, the call was inactive.
Consider `CCN(CC)CCOc1ccc(C(=C(Cl)c2ccccc2)c2ccccc2)cc1`, for which the compound was classed as inactive.
The same measure, in the same setting: the result for `CC(=O)O[C@]1(C(C)=O)CC[C@H]2[C@@H]3C=C(Cl)C4=CC(=O)[C@@H]5C[C@@H]5[C@]4(C)[C@H]3CC[C@@]21C` reads “inactive”.
Consider `Oc1ccc(O)cc1`, for which the outcome was inactive.
On to `NC(=Nc1ccccc1)Nc1ccccc1`, for which the compound was called inactive.
In the case of `Cc1cc(Cc2ccc(N)c(C)c2)ccc1N`, the outcome was inactive.
The same measure, in the same setting: then `CC(=O)S[C@H](C(=O)N[C@H]1Cc2ccccc2[C@H]2CCC[C@@H](C(=O)O)N2C1=O)C(C)C`, with “inactive”; and `CCCCCCC(C=O)=Cc1ccccc1`, with “inactive”.
For the compound `COc1ccc(OC(F)(F)F)cc1CN[C@H]1CCCN[C@H]1c1ccccc1`, the AC50 is 80.2 µM (active).
`O=C1O[C@H]([C@H](O)CO)C(O)=C1O`: the call was inactive.
In the case of `C=CCc1ccc(OC)c(OC)c1`, the call was inactive.
On the same count and under the same terms, then `Nc1nc(=S)c2[nH]cnc2[nH]1`, with “inactive”.
Still for that read-out and setting: the result for `CCCCOC(=O)CCCCC(=O)OCCCC` reads “inactive”.
For the compound `O=C(Oc1ccccc1)c1cccc(C(=O)Oc2ccccc2)c1`, the compound was classed as inactive.
On to `Nc1nc(Cl)nc2c1ncn2[C@H]1C[C@H](O)[C@@H](CO)O1`, for which the AC50 is 3.75 µM (active).
For `CC(C)c1cccc(C(C)C)c1NC(=O)NS(=O)(=O)c1cc(C(C)(C)O)co1`, the result was inactive.
On to `CC1=C(C)S(=O)(=O)CCS1(=O)=O`, for which the result was inactive.
Still for that read-out and setting: the result for `c1ccc2occc2c1` reads “inactive”; that for `C/C=C/C=C/C(=O)O`, “inactive”; that for `O=C(O)CN(CC(=O)O)CC(=O)O`, “inactive”.
For the compound `Cc1cn([C@H]2C=C[C@@H](CO)O2)c(=O)[nH]c1=O`, the outcome was inactive.
As for `OCC(CO)n1cnc(-c2ccc(F)cc2)c1-c1ccnc(Oc2ccccc2)n1`, the AC50 is 13.5 µM (active).
In the case of `NC1CCCCC1`, the result was inactive.
For the compound `CN(C)C(=O)NC1(c2ccccc2)CCN(CCC[C@]2(c3ccc(Cl)c(Cl)c3)CCCN(C(=O)c3ccccc3)C2)CC1`, the AC50 is 18.2 µM (active).
`Cc1ccc(C(C)(C)C)c(O)c1`: the call was inactive.
For the compound `CN(C)CCCN1c2ccccc2Sc2ccc(Cl)cc21`, the compound was classed as inactive.
With `CC(=O)O`, the call was inactive.
The same measure, in the same setting: then `O=C1OC(c2ccc(O)cc2)(c2ccc(O)cc2)c2ccccc21`, with “inactive”.
On to `C#CC(O)C(CC)CCCC` (stereo not given), for which the result was inactive.
Still for that read-out and setting: the result for `CC(=O)OC1CC(C)OC(C)O1` (stereo not given) reads “inactive”; that for `C/C=C/c1ccc(OC)cc1`, “inactive”; that for `Cc1cc(SC2=C(O)C[C@@](CCc3ccc(N)cc3)(C(C)C)OC2=O)c(C(C)(C)C)cc1CO`, “inactive”.
Consider `CCCCC(CC)COP(=O)(OCC(CC)CCCC)OCC(CC)CCCC` (stereo not given), for which the result was inactive.
As to `CC(=O)[C@@]1(O)CC[C@H]2[C@@H]3CCC4=CC(=O)CC[C@]4(C)[C@H]3CC[C@@]21C`, the result was inactive.
As for `CC(C)OC(=O)C(C)(C)Oc1ccc(C(=O)c2ccc(Cl)cc2)cc1`, the AC50 is 0.0439 µM (active).
